AMA1-RON2 inh: inhibitors of Plasmodium falciparum AMA1-RON2 interaction; AlphaScreen AMA1-biotinylated RON2 peptide binding; Potency, µM (top dose mostly 58.2 µM), for inactives: at the highest dose activity change, negative = inhibition, most hits filed as inhibitors; hit rate 0.2% among 360,000;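 note: potency is the fitted concentration of half-maximal effect; 0% = vehicle wells and -100% = peptide control; nearly all actives have a fitted effect of over 45% in size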
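AMA1 (3D7) with his tag at 25 nM final met compounds first, then biotinylated RON2 peptide at 25 nM; detection used donor plus acceptor beads, 10 µg/mL apiece, read by AlphaScreen after 30 min at room temperature.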
Cycloheximide cs: affects cycloheximide protein synthesis inhibition readout, counter-screen; cell reporter, cycloheximide protein synthesis inhibition counterscreen; max response, %; hit rate 12% among 300,000; AID 2314; in the data active = max response mostly above about 13%, no sharp cut-off; inactive = mostly below about 14%; note: read at 38.3 µM for the half of the compounds with a filed dose; 0% is about no effect
Pf growth 96h: P. falciparum growth inhibition at 96 hour, primary screen for plastid delayed-death inhibitors. Potency, µM (highest dose often 28.7 µM), for the others: top-dose activity change, negative = inhibition, usual class: inhibitors. P. falciparum luciferase reporter growth, 96 h. hit rate 6.9% among 320,000; note: potency is the fitted concentration of half-maximal effect; % is set by controls: 0 for no effect and ±100 for the full control effect
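Two-generation exposure (96 h) targets delayed-death phenotype. Reporter parasites carrying integrated firefly luciferase, in red cells at 2% hematocrit and 0.05% parasitemia final, kept at 37 C, 5% CO2; luminescence loss indicates inhibition.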
HCV inhibitor: HCV inhibition; hit rate 3.4% among 340,000; Huh7.5.1 HCVcc-Cre infection, luciferase reporter, 44 h; Potency, µM (series often up to 41.8 µM), for the others: at the highest dose activity change, negative = inhibition, most hits filed as inhibitors; note: potency is the fitted concentration of half-maximal effect; % is set by controls: 0 for no effect and ±100 for the full control effect
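After 44 h co-culture of compound, cells and HCVcc-Cre (~0.5 moi), substrate is added for 15 min at room temperature and luciferase measured over 15 sec. Cells were seeded at 1,000/well and pre-cultured 4 h.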
Pf growth 48h: P. falciparum growth inhibition at 48 hours (one generation); hit rate 5.9% among 310,000; Potency, µM (titrated, usually from 28.7 µM), without a hit: top-dose activity change, negative = inhibition, usual class: inhibitors; P. falciparum luciferase growth in erythrocytes, 48 h; note: potency is the fitted concentration of half-maximal effect; % is set by controls: 0 for no effect and ±100 for the full control effect
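Cell-based growth assay: transgenic P. falciparum expressing firefly luciferase, cultured in red cells within RPMI 1640 containing 0.5% w/v Albumax, 24 mM bicarbonate and gentamycin. A drop in luciferase activity indicates inhibition.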
Shiga inhibitor: Shiga toxin inhibition; hit rate 9.2% among 290,000; AID 2315; Vero cells, Shiga toxin protein synthesis inhibition reporter; inhibition, % at 38.7 µM; in the data active = inhibition mostly above about 28%, no sharp cut-off; inactive = mostly below about 43%; note: 0% is about no effect
* hit, by the source's call; i = inactive; u = inconclusive; x = not tested or not shown; [ ] = another dose, or the depositor's remark. A selection: hits, their analogues and other compounds. The true share with any hit is near 21%. Unless noted, calls come from the whole dose curve; as a rule, active = well fitted curve in the direction sought with a large enough effect; inconclusive = small, poorly fitted or top-dose-only effect, or another doubt; inactive = no such curve, though single readings can be large; an effect the other way counts as inactive or inconclusive.

SMILES	AMA1-RON2 inh	Cycloheximide cs	Pf growth 96h	HCV inhibitor	Pf growth 48h	Shiga inhibitor
Cc1cccn2c(=O)c3cc(C(=O)NCc4cccnc4)c(=N)n(CC4CCCO4)c3nc12 (centres undefined)	-6.9%	6.2	1.2%	21.4%	u	-1.9
O=C(NCCc1nnc2ccc(NCc3ccc(F)cc3)nn12)c1ccccc1	7.4%	-1.5	u	11.2%	u	10.4
Cc1ccc(C(=O)OCC(=O)c2ccccc2)cc1	46.1%	22.7*	u	0.5%	275.7%	48.3*
O=c1cc(-c2ccc(O)cc2)oc2cc(OC3OC(CO)C(O)C(O)C3O)c(C3OC(CO)C(O)C(O)C3O)c(O)c12 (centres undefined)	x	1.5	x	x	x	-3.4
O=c1oc2c(CN3CCOCC3)c(O)ccc2c2c1CCCC2	27.8%	-1.5	-0.8%[5.75 µM]	-12.0%	u	1.6
COc1ccccc1C1C=C(c2ccccc2)Nc2nnnn21 (centres undefined)	-5.2%	16.6	-19.4%	-9.4%	24.2%	165.0*
O=C(C[n+]1cc(-c2ccc(Cl)cc2)n2c1CCC2)N1c2ccccc2Sc2ccccc21	-2.6%	-2.2	u	-5.1%	1.65µM*	-0.5
CCN1C(=O)c2ccccc2Sc2ccc(C(=O)NCCCN3CCCCC3)cc21	1.0%	-6.8	10.4µM*	u	-17.0%	-9.0
COc1ccccc1NC(=O)CCNC(=O)c1ccc(C)cc1	2.4%	12.5	1.7%	7.0%	0.9%	3.9
COc1ccc(N2CCN(CC(O)COC(c3ccccc3)c3ccccc3)CC2)cc1 (centres undefined)	u	-2.6	-5.2%	-27.5%	u	20.7
CC1CCCC12NC(=O)NC2=O (centres undefined)	15.7%	x	x	7.5%	x	x
O=C(c1cc(-c2cccc(O)c2)on1)N1CCCCC1	11.5%	35.1*	u	5.4%	199.5%	36.8*
CCOC(=O)N/N=C/c1cn(CCCOc2ccc(C)cc2)c2ccccc12	7.2%	63.6*	-27.4%	6.5%	33.2%	42.4*
Cn1c(=O)c2[nH]c(-c3ccccc3Cl)c(O)c2n(C)c1=O	-10.2%	3.4	13.1µM*	30.1%	4.65µM*	-4.5
COc1ccc2c(c1)c1nnc(SCC(=O)N3CCCCC3C)nc1n2C (centres undefined)	7.5%	-4.0	8.28µM*	-15.8%	0.4%	-5.0
Cc1ccc(S(=O)(=O)Oc2cccc(/C=N/Nc3ccc(C(=O)O)cc3)c2)cc1	-13.0%	36.6*	3.7%	18.8%	13.5%	25.6*
Cc1ccc(N2CC(C(=O)N3CCCc4ccccc43)CC2=O)cc1 (centres undefined)	-2.2%	7.5	x	-13.2%	-18.9%	23.9
COc1ccc(S(=O)(=O)N2CCCCC2)cc1NC(=O)c1cccc(S(=O)(=O)N2CC(C)OC(C)C2)c1 (centres undefined)	-9.9%	x	x	-13.3%	x	x
CC1(C)Cc2c(cnn2-c2ccc(F)cc2)C(NC(=O)c2cnccn2)C1 (centres undefined)	2.1%	x	x	14.0%	x	x
CC(C)OCCCN1CN(S(=O)(=O)c2cccc(Cl)c2)c2nc3ccccc3nc21	-1.5%	22.5*	9.28µM*	-20.2%	u	37.7*
O=C(NCCCN1CCOCC1)c1cccc(S(=O)(=O)N2CCc3ccccc32)c1	-0.3%	x	x	x	x	x
CCN1CCN(Cc2c3ccccc3cc3ccccc23)CC1	-2.2%	-4.1	0.0%	-9.7%	u	x
COc1ccc(C2/C(=C(/O)c3ccc(F)cc3)C(=O)C(=O)N2CCCN2CCOCC2)cc1OC (centres undefined)	-1.6%	8.9	u	7.9%	52.2%	-1.1
Cc1cc(C)n(-c2nc(N(c3ccccc3)c3ccccc3)nc(-n3nc(C)cc3C)n2)n1	-2.3%	-1.0	u	10µM*	2.62µM*	23.1
Cc1[nH]c2ccccc2c1/C=N/NS(=O)(=O)c1ccccc1	8.9%	5.5	32.2%	-2.5%	7.4%	6.2
SMILES	AMA1-RON2 inh	Cycloheximide cs	Pf growth 96h	HCV inhibitor	Pf growth 48h	Shiga inhibitor
CCCN(C(=O)c1cccc(S(=O)(=O)N2CCN(C)CC2)c1)c1c(N)n(Cc2ccccc2)c(=O)[nH]c1=O	-2.4%	x	5.3%	u	u	x
O=C(O)c1ccc2c(c1)C(=O)N([C@H](Cc1ccc(-c3ccccc3)cc1)C(=O)O)C2=O	x	-0.5	-0.1%	x	u	-10.1
O=C(Nc1nccs1)c1c(O)c2c([nH]c1=O)CCCC2	-5.7%	12.9*	166.4%	12.6%	49.5%	25.5
CC(OC(=O)c1cccc(S(=O)(=O)N2CCCC2)c1)C(=O)c1ccccc1 (centres undefined)	-8.8%	-3.2	30.8%	18.2%	17.9%	-25.1
Cc1ccccc1NCCC(=O)Nc1ccc(F)cc1	-2.1%	16.3*	47.8%	6.4%	23.9%	37.6
C/C(=N\Nc1cc(Cl)nc(C)n1)c1ccccc1	-3.1%	28.5*	121.2%	-27.2%	37.2%	45.8*
COc1ccc(OC)c(NC(=O)c2cccc(NC(=O)c3ccco3)c2)c1	-14.2%	x	x	x	x	x
O=C(Cc1ccc(F)cc1)OCN1C(=O)c2ccccc2C1=O	-8.3%	-3.6	14.7µM*	9.1%	u	-24.1
O=C(Nc1nccs1)c1cncc(Br)c1	87.0%	48.5*	240.7%	u	207.8%	95.7*
COc1ccccc1-c1ccc(SCc2cccc(F)c2)nn1	-19.2%	30.0*	33.0%	u	14.9%	66.4*
CCOC(=O)C1=NNC(C(=O)OCC)C1c1ccccc1 (centres undefined)	-0.2%	x	x	18.7%	x	x
OC[C@@H]1[C@@H](c2ccc(F)cc2)C(c2cccc(Cl)c2)=NN1c1ccccc1	102.4%	-2.6	x	-27.6%	x	i
CN(C(=O)c1ccc2c(c1)SC1=NS(=O)(=O)CCN12)C(c1ccccc1)c1ccccc1	-15.2%	10.9	11.7µM*	19.5%	11.7µM*	-15.4
CC(C)OC(=O)CSc1nnc2c(n1)[nH]c1ccc(F)cc12	0.0%	-2.4	13.1µM*	-26.0%	5.86µM*	-13.5
Cc1[nH]c2ccccc2c1C(O)c1ccncc1 (centres undefined)	-13.1%	0.9	0.4%	6.3%	3.8%	-15.8
CCOC(=S)SCC(=O)Nc1nc(-c2ccc(Br)cc2)cs1	-9.8%	-2.9	3.29µM*	u	-95.1%	-12.3
CCOc1nc(-c2ccccc2)ccc1-c1noc(COC)n1	22.1%	7.7	u	10µM*	u	6.9
CCCOc1cccc(C2C(C(=O)c3cccs3)=C(O)C(=O)N2CCN2CCOCC2)c1 (centres undefined)	-6.7%	-3.8	-15.2%	13.4%	21.3%[0.00184 µM]	-3.9
CCCCCc1c(C)[nH]c2nc3ccccc3n2c1=O	2.3%	5.0	u	-7.6%	-29.2%	19.2
CC(C)(C)c1ccc(CCC2OCC(C[N+]3(C)CCOCC3)O2)cc1 (centres undefined)	-1.4%	-2.7	2.62µM*	9.2%	u	-2.7
COc1ccc2[nH]c(=O)c(CN(Cc3cccnc3)C(=O)Nc3ccccc3)cc2c1	5.4%	14.0	u	-1.0%	u	-8.4
C(=N\Nc1ccccn1)/c1ccc(N2CCOCC2)cc1	2.4%	47.2*	0.0%	-24.4%	i	71.2
O=C(NCCc1cn2ccsc2n1)c1cccs1	5.3%	23.3*	18.6%	14.4%	29.7%	24.9*

Bioassay records from PubChem.
